Experiment [1] in a line: HepG2 liver cancer cell viability effects, profiling panel, resazurin fluorescence, 24 h, PK04 Diversity Set (AID 1172). As to conditions: higher = more signal.
Experiment [2] can be described thus: basal S. cerevisiae growth modulation, no modifier, primary screen, OD600, strain BY4716, 24 h, basal condition (AID 1173). The following applies: OD600, 24 h, higher = more signal, called active from +8 up or from −8 down.
Experiment [3] can be described thus: MM1S myeloma cell viability, profiling panel, resazurin fluorescence, basal, 24 h, PK04 Diversity Set (AID 1174).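 Further: MM1S multiple myeloma cell line.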 The following applies: higher = more signal, called active from +8 up or from −8 down.
In experiment [4] the target is Dihydroorotate dehydrogenase (quinone), mitochondrial (Plasmodium falciparum (isolate 3D7)) (UniProt Q08210). Kind of experiment: PfDHODH enzyme inhibitors, primary screen, biochemical, C-terminal His tag, absorbance 600 nm (AID 1175).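 Further: recombinant parasite enzyme with a five histidine tag at its C terminus.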 As to conditions: DCIP absorbance 600 nm, higher = more signal, called active from +8 up or from −8 down.
Experiment [5] can be described thus: P. aeruginosa biofilm formation inhibitors, primary screen, strain PAO1, LB-PBS medium, absorbance 600 nm (AID 1176). As to conditions: P. aeruginosa PAO1 growth/biofilm, A600, 12 h; higher = more signal.
Experiment [6] in a line: S. cerevisiae RM11-1a growth modifiers, primary screen, strain RM11-1a, OD600, basal, 24 h (AID 1177).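 Further: cultures grown under basal conditions with no added stressor.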 As to conditions: OD600, 24 h, higher = more signal, called active from +8 up or from −8 down.
The nature of experiment [7]: E. coli acrAB mutant growth effects, primary screen, E. coli filamentation inducers, strain DRC39, OD650, 24 h (AID 1178).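 Further: growth measured as culture turbidity by optical density at 650 nm.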 As to conditions: higher = more signal, called active from +8 up or from −8 down.
Experiment [8] can be described thus: E. coli acrAB mutant growth effects, primary screen, E. coli filamentation inducers, strain DRC39, OD650, 48 h (AID 1179).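 Further: screen aims at cell division blockers that make cells filament.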 As to conditions: E. coli DRC39 delta-acrAB growth, higher = more signal, called active from +8 up or from −8 down.
Experiment [9] is described as follows: RPMI8226 myeloma cell viability, profiling panel, resazurin fluorescence, basal, 24 h, PK04 Diversity Set (AID 1180).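 Further: RPMI8826 multiple myeloma cell line at 5000 cells per well.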 As to conditions: higher = more signal.
Experiment [10] has as its target E3 ubiquitin-protein ligase XIAP (Homo sapiens) (UniProt P98170). Description: XIAP binders, primary screen, biophysical, small-molecule microarray, fluorescence 635 nm (AID 1181).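 Further: score merges 667 nm emission and signal to noise over triplicate slides.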 The following applies: small-molecule microarray binding, higher = more signal.
Experiment [11] concerns XIP peptide (Xip251-270) binding. Kind of experiment: small-molecule binders of XIP peptide, primary screen, biochemical, small-molecule microarray, fluorescence 635/667 nm, 0.1 µg/mL protein (AID 1182). As to conditions: fluorescent protein binding, 635 nm, higher = more signal, called active from +8 up or from −8 down.
The test system of experiment [12] is XIP peptide (Xip251-270). Kind of experiment: small-molecule binders of XIP peptide, primary screen, biochemical, small-molecule microarray, fluorescence 635/667 nm, 0.5 µg/mL protein (AID 1183). As to conditions: small-molecule microarray binding, fluorescence 635 nm; higher = more signal.
A short description of experiment [13]: Plasmodium falciparum growth inhibition, primary screen, strain 3D7, DAPI fluorescence, 100 nL (AID 1184).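 Further: parasites grown inside human red blood cells in medium with human serum.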 As to conditions: P. falciparum 3D7 growth, 3 d, higher = more signal.
The target in experiment [14] is Homeobox protein Hox-A13 (Mus musculus) (UniProt Q62424). Description: inhibitors of HoxA13-DNA binding, primary screen, biochemical, fluorescence polarization, labeled oligonucleotide (AID 1185). The following applies: 15 min, higher = more signal, called active from +8 up or from −8 down.
Experiment [15] is described as follows: inhibitors of hydroxyurea-induced Chk1 phosphorylation, primary screen, imaging, HeLa, phospho-Chk1 antibody, percent positive cells (AID 1186). The following applies: hydroxyurea-induced phospho-Chk1 immunofluorescence imaging, higher = more signal.
A short description of experiment [16]: inhibitors of hydroxyurea-induced Chk1 phosphorylation, primary screen, imaging, HeLa, phospho-Chk1 nuclear intensity (AID 1187). The following applies: hydroxyurea-induced phospho-Chk1 immunofluorescence imaging, higher = more signal.

Activity calls are given as the source filed them. Unless noted, how the calls were made is not given here.

Sequence of E3 ubiquitin-protein ligase XIAP (Homo sapiens) (P98170 whole entry, looked up): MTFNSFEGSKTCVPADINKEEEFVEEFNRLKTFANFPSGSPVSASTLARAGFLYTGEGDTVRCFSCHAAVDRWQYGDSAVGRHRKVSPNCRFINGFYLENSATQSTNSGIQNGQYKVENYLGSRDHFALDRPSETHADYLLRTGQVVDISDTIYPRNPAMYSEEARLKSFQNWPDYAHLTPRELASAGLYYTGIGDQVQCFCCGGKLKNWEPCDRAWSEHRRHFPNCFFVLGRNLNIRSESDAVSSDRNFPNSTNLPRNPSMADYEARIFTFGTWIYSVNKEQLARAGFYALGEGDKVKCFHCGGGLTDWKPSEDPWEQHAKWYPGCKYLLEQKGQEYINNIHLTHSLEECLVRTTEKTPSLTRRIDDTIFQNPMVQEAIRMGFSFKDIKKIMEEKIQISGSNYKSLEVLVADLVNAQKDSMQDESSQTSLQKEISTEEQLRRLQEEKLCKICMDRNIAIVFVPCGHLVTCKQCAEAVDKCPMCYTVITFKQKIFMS
Sequence of Dihydroorotate dehydrogenase (quinone), mitochondrial (Plasmodium falciparum (isolate 3D7)) (Q08210 whole entry, looked up): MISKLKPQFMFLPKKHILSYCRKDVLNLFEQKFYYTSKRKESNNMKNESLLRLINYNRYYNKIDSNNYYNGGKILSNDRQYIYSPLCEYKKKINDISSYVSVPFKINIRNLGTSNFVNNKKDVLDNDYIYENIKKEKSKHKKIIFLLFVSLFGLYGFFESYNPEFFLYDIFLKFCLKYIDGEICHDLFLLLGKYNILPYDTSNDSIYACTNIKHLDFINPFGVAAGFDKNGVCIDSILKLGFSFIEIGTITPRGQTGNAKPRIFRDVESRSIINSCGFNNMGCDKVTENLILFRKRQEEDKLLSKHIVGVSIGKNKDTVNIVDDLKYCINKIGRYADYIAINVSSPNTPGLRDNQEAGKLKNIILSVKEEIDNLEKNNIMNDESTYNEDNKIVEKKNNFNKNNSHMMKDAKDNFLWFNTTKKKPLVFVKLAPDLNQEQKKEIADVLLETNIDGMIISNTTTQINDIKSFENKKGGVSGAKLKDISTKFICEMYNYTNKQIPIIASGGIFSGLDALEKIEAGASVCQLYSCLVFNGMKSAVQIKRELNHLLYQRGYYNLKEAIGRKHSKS
Sequence of Homeobox protein Hox-A13 (Mus musculus) (Q62424 whole entry, looked up): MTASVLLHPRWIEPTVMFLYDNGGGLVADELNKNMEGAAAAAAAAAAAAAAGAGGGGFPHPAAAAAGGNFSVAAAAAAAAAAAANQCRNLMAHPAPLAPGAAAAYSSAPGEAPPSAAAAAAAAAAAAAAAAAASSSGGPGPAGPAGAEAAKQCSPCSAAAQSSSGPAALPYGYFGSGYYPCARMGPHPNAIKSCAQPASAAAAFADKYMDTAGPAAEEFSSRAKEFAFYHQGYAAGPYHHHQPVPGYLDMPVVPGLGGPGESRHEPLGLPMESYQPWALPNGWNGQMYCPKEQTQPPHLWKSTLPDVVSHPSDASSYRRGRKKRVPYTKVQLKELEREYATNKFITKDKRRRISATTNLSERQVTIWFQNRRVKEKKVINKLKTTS

Regarding `CC(=O)NCCCC[C@@H]1NC(=O)[C@@H]2C[C@H](C(=O)NCc3ccc(F)cc3)[C@H](c3cccc(OCCO)c3)N2C1=O`, the z-score was -0.352 in [1]; 0.473 (inactive) in experiment [2]; 0.0366 (inactive) in [3]; 0.298 (inactive) in experiment [5]; 0.625 (inactive) in experiment [6]; -0.34 (inactive) in experiment [7]. Besides, the z-score in experiment [8] was -0.17 (inactive); in experiment [9], 0.168; in experiment [13] it was 0.447; in experiment [14] it was -4.11 (inactive); in experiment [15], 0.676 (inactive); in [16], 0.312 (inactive). Besides, the composite z-score in experiment [4] was -0.79 (inactive); in [10] it was -0.335; in experiment [11], 0.356 (inactive); in experiment [12], 0.117.

On to `COc1ccc(NN2C(C(O)c3cc(OC)c(OC)c(OC)c3)C=CC3C(=O)N(C4CCCCC4)C(=O)C32)cc1` (configuration not stated), for which the z-score in experiment [1] is -0.665; in experiment [2] it was -0.376 (inactive); in [3] it was -0.946 (inactive); in experiment [5], 0.89 (inactive); in [6] it was 0.389 (inactive); in [7], -1.02 (inactive). The z-score in experiment [8] is 0.187 (inactive); in [9] it was -1.48; in experiment [13] it was -1.11; in experiment [14] it was -4.58 (inactive); in experiment [15] it was 0.071 (inactive); in [16] it was -0.378 (inactive). Further, the composite z-score in experiment [4] was -0.41 (inactive); in [10], 0.147; in [11], -0.0682 (inactive); in experiment [12], 0.758.

In the case of `COCCCNC(=O)[C@@]1(c2ccc([N+](=O)[O-])cc2)CC(=O)N(C2CCCCC2)[C@@H]1c1ccc(CO)cc1`, the z-score in experiment [1] was 0.172; in [2], -0.27 (inactive); in experiment [3], 0.337 (inactive); in experiment [5], 0.814 (inactive); in [6], -0.491 (inactive); in experiment [7] it was -0.131 (inactive). In addition, the z-score is -0.346 (inactive) in [8]; 0.946 in experiment [9]; -0.214 in experiment [13]; -2.99 (inactive) in [14]; 0.029 (inactive) in [15]; -0.269 (inactive) in experiment [16]. Besides, the composite z-score in experiment [4] is -0.0394 (inactive); in [10], 0.147; in [11], 0.516 (inactive); in experiment [12] it was -0.0219.

In the case of `[N-]=[N+]=NCc1ccccc1[C@H]1OC(c2ccc(OCCCO)cc2)=N[C@@]1(Cc1ccccc1N=[N+]=[N-])C(=O)NCc1ccccc1`, the z-score in [1] was -0.494; in experiment [2], 0.745 (inactive); in experiment [3], -2.31 (inactive); in experiment [5], 2.26 (inactive); in experiment [6], 1.95 (inactive); in [7] it was 0.134 (inactive). For the same molecule, the z-score was -0.321 (inactive) in experiment [8]; -1.52 in experiment [9]; -2.49 in [13]; -1.23 (inactive) in [14]; -0.0872 (inactive) in [15]; -0.747 (inactive) in experiment [16]. In addition, the composite z-score was 0.545 (inactive) in experiment [4], -0.117 in experiment [10], 0.0116 (inactive) in experiment [11] and 0.649 in experiment [12].

Turning to `C=C(CCCC)/C(=C/C[C@@H](OC(=O)c1ccncc1)c1cccc(OCCO)c1)c1cc(C(=O)OC)ccc1OC`, the z-score in [1] was 1.02; in [2], 0.199 (inactive); in experiment [3] it was -0.73 (inactive); in experiment [5], 1.05 (inactive); in experiment [6], 0.0731 (inactive); in experiment [7], 1.81 (inactive). The z-score in experiment [8] was 1.33 (inactive); in [9], -0.647; in [13], -3.09; in experiment [14], -3.11 (inactive); in [15], 0.0994 (inactive); in [16] it was 0.74 (inactive). The composite z-score in experiment [4] was -0.757 (inactive); in [10], 0.137; in experiment [11], 1.33 (inactive); in [12], 0.74.

On to `CCOC(=O)C1=CC[C@@H](c2ccc(-c3ccc(OCc4ccccc4)cc3)c(OC)c2)N(S(=O)(=O)c2ccc(C)cc2)[C@H]1c1ccccc1`, for which the z-score was 0.899 in experiment [1]; 0.0553 (inactive) in experiment [2]; 0.25 (inactive) in experiment [3]; 0.325 (inactive) in [5]; -0.0764 (inactive) in [6]; 0.263 (inactive) in experiment [7]. Moreover, the z-score was 1.3 (inactive) in experiment [8]; 0.894 in experiment [9]; -1.94 in experiment [13]; -0.242 (inactive) in [14]; -1.04 (inactive) in [15]; -0.995 (inactive) in experiment [16]. Further, the composite z-score in experiment [4] is 0.917 (inactive); in [10], -0.02; in experiment [11], 0.525 (inactive); in experiment [12] it was 0.6.

For `CC[C@H]1C2=C3C(CC[C@H]4C(OC)OC[C@](C)([C@@H]34)N(C(=O)OC(C)(C)C)C2)C(CO)C1CO` (some centres not stated), the z-score is -0.453 in experiment [1]; 0.145 (inactive) in experiment [2]; -0.713 (inactive) in experiment [3]; 0.452 (inactive) in [5]; -0.681 (inactive) in experiment [6]; -0.0328 (inactive) in experiment [7]. Also, the z-score in [8] was 0.753 (inactive); in [9], -0.141; in experiment [13] it was -0.62; in [14] it was -4.74 (inactive); in experiment [15], -1.37 (inactive); in experiment [16] it was -1.18 (inactive). The composite z-score was -0.929 (inactive) in experiment [4], 0.26 in experiment [10], 0.442 (inactive) in experiment [11] and 0.701 in experiment [12].

Source of the values: PubChem BioAssay.
